Compound activity: PubChem, National Center for Advancing Translational Sciences (NCATS)
Pf Dd2 growth – qHTS Primary assay for Inhibitors of Plasmodium falciparum Dd2 growth in vitro. P. falciparum Dd2 growth, SYBR Green, 72 h. Potency, µM (titrated, usually from 28.9 µM), for the others: at the top dose activity, negative = inhibition, hits mostly inhibitors. 4.3% of 120,000 active; active = well fitted inhibition curve with a large enough effect;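 also: plate controls were DMSO vehicle for no effect and reference drug for full effect; nearly all actives have a fitted effect of over 65% in size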
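Infected erythrocytes (Dd2, 0.3% parasitemia, 2.5% hematocrit final) are added to compound in RPMI-1640/Albumax II medium, grown 72 h at 37C in low oxygen, then lysed with saponin/Triton-X containing SYBR Green and read by fluorescence.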
Starred values were filed as active, the others as inactive; i = inactive; [ ] = another dose, or the depositor's remark. This excerpt belongs to a sample that is enriched for hits. Potency is read from the fitted curve at half-maximal effect.

SMILES	Pf Dd2 growth
COc1cccc(Nc2ccc3c(n2)C(C)(C(=O)NC(C)C)CN(C)C3)c1 (stereo not drawn)	2.5µM*
Fc1cccc(-c2cnc(Nc3cncnc3)c3c2CCO3)c1	-27%[44.1 µM]
CC1=C[C@@H](CNS(=O)(=O)c2ccccc2)[C@H](C(C)C)C[C@H]1CC(=O)NCc1ccc(C#N)cc1	4.5µM*
Cn1c(SCc2ccc(F)cc2)nc2ccc(C(=O)NCc3cccc(Cl)c3)cc21	10µM*
COc1ccc(NC(=O)C2CCN(c3cc(C(F)(F)F)ncn3)CC2)cc1	i
CNC(=O)[C@@H]1C[C@H](Oc2ccccc2)CN1C(=O)c1ocnc1C	-13%
CCOC(=O)c1cnc2ccc(Cl)cc2c1Nc1ccc(N2CCOCC2)cc1	8.9µM*
Cc1nn(-c2ccccc2)nc1C(=O)N[C@H](C)c1onc(C)c1C(=O)O	i
O=C1NC(=NC2CCCC2)C2(CCN([S+](=O)([O-])c3ccccc3)C2)N1c1cc(F)cc(F)c1 (stereo not drawn)	-14%
O=C(Cn1cc(SCc2ccccc2F)c2ccccc21)N1CCCCC1	-18%
COc1ccc(S(=O)(=O)N2[C@@H]3CC[C@H]2CC(NC(=O)c2ccncc2)C3)cc1OC (stereo partly drawn)	7%
N#Cc1cccc(NC(=O)O[C@@H]2CO[C@H]3[C@@H]2OC[C@@H]3n2nnnc2-c2ccc(-c3ccccc3)cc2)c1	2%
CCc1nn(-c2ccc(OC)cc2)c(Oc2ccccc2F)c1CCC(=O)NC(C)C	7.9µM*
CC1=C[C@@H](CNCc2ccc(Cl)cc2)[C@H](C(C)C)C[C@H]1Cc1nnc(-c2cncn2C)o1	4µM*
FC(F)(F)c1ccc(CN2CC[C@H](c3nnc(-c4ccccc4)o3)C2)cc1	i
COc1ccc(C2C=C(c3ccccc3)Nc3nc(NC(=O)/C=C/c4ccc(F)cc4)nn32)cc1 (stereo not drawn)	13µM*
COc1ccc2c(c1)CN(C(=O)COCc1ccccc1)CC[C@H]1COC(=O)N21	17%[44.1 µM]
COCCN1C(=O)[C@H]2CN(C(=O)c3ccncc3)C[C@H]2C1=O	-5%
Cc1c(Cl)cccc1NC(=O)Cn1c(=O)n(Cc2nc(-c3ccccc3)no2)c(=O)c2cc3c(cc21)OCO3	-12%
O=C(Nc1ccc(Cl)cc1)c1ccc(-n2cnnc2)cc1	-6%
CCC(=O)N1CCc2sc(C(=O)NCc3ccc(Cl)cc3)cc2C1	i
O=C(NCCc1ccncc1)c1ccc(OC2CCN(C(=O)C3CC3)CC2)cc1	-23%
CCOC(=O)N1CCC(NC(=O)c2cnn(-c3ccc(OC)cc3)c2C2CCN(C(=O)OC(C)(C)C)CC2)CC1	8.9µM*
CCc1cc(N2CCC(NCCc3cccc(Cl)c3)CC2)nc(C)n1	11µM*
Cc1nc(CN2CC3(CCN(C)C3)c3cc(C(=O)NCc4ccccc4)ccc32)cs1 (stereo not drawn)	i
SMILES	Pf Dd2 growth
O=C1NC2(CCN(C(=O)c3ccccc3F)C2)N=C1c1cccnc1 (stereo not drawn)	11%
COc1ccc(-c2cnc([C@@H]3COCCN3Cc3ccc(C)cc3)[nH]2)cc1	i
Cc1cccc(CN2C(=O)c3ccccc3S(=O)(=O)c3ccc(C(=O)OCC4CCCO4)cc32)c1 (stereo not drawn)	11%
O=C1NCCCCCCN(Cc2ccncc2)[C@@H]2CN(S(=O)(=O)c3cccnc3)CC[C@@H]12	-2%
CCOc1cccc(CN2CCC(C)(c3noc(C4CCOCC4)n3)CC2)c1	-12%
O=C(NC[C@H]1COCc2nc3ccccc3n21)c1cccnc1	-18%[44.1 µM]
COCCNC(=O)[C@H]1C[C@H](Oc2cccnc2)CN1S(=O)(=O)c1ccccc1	-21%
Cc1ccc(C(=O)N2CCn3c(nn(-c4ccc(F)cc4F)c3=O)C2)cc1	12%
CNC(=O)C1(N2CCC[C@H]2C(=O)NCCN2CCOCC2)CCCCC1	10%
COCCN1C(=O)CCc2cc(NC(=O)c3ccc(C)cc3C)ccc21	i
COc1ccccc1CCC(=O)Nc1cccn2nc(C(C)C)nc12	10µM*
COc1ccc(C(=O)N2C[C@@H](Oc3ccccc3)C[C@H]2C(=O)N2CCCC2)c(OC)c1	i
O=C1[C@@H]2C[C@@H](CN2C(=O)c2ccccc2)Oc2ccccc2N1Cc1ccccc1	-12%[44.1 µM]
CN1C(=O)[C@@H]2C[C@@H](CN2Cc2ccc3ccccc3n2)Oc2ccccc21	i
CCC1(N2CCN(S(=O)(=O)c3ccc(Cl)s3)CC2)CCN(C(=O)C(C)C)C1 (stereo not drawn)	-11%
Cc1noc([C@H]2CCN(C(=O)C3CC3)C[C@H]2NC(=O)C2CC2)n1	i[5.79 µM]
COCC1CN(C(C)=O)CC12CCN(Cc1ccccc1OC(C)C)CC2 (stereo not drawn)	-31%
CC(C)c1ccc(OCC(=O)Nc2cc(-c3nc4ncccc4o3)ccc2Cl)cc1	-11%
O[C@]12CCNC[C@H]1CN(Cc1ccc(C(F)(F)F)cc1F)CC2	-27%
O=C1[C@H]2CCCN2C(=O)C2C[C@@H](NS(=O)(=O)c3cccs3)CCN12 (stereo partly drawn)	1%[44.1 µM]
Oc1ccccc1-c1cnc2n[nH]c(-c3ccc4c(c3)OCO4)c2n1	11µM*
CCNC(=O)c1c(NC(=O)COc2ccc(F)cc2)sc2c1CCCC2	-2%
COc1cccc(C(=O)N2CCC(CC(=O)NCc3ccccc3)C2)c1OC (stereo not drawn)	-14%
O=C(Nc1cccc(C(F)(F)F)c1)O[C@@H]1CO[C@H]2[C@@H]1OC[C@@H]2NC(=S)NC1CCCCC1	-3%
O=C(c1nnn2c1COC(c1ccccc1)C2)N1CCN(C(=O)C2(c3ccccc3)CC2)CC1 (stereo not drawn)	-13%
SMILES	Pf Dd2 growth
O=C(NC1CC1)c1ccccc1OC1CN(Cc2ccc(F)c(F)c2)C1	i
CCOC(=O)c1ccc(NC(=O)CC2C(=O)N(c3ccc(C)cc3)C(=O)N2C2CCCCC2)cc1 (stereo not drawn)	15%
Cc1ccc(C(C)CCN2CCC3(CC2)C(=O)N(Cc2ccccn2)C(=O)N3Cc2ccccc2)o1 (stereo not drawn)	i
CC(C)CCN1CCC2(CC1)C(=NC1CCCCC1)NC(=O)N2c1cccnc1	12%
COC(=O)[C@@H]1Cc2c([nH]c3ccccc23)[C@H]2C[C@@H](NCc3cccnc3)C[C@@H](c3ccc(F)c(F)c3)N21	-12%
CCC(C)C(=O)NC1CCN(c2cnn(Cc3ccccc3)c(=O)c2)CC1 (stereo not drawn)	-19%
Cc1ccc(C(=O)N2CCC3(C2)NC(=O)c2ccccc2O3)cc1 (stereo not drawn)	i
Cc1nc(-c2cccc(Cl)c2)n(CC(=O)NCCCc2ccccc2)c(=O)c1CCO	i
O=C(c1ccc(CSc2nc3ccncc3n2Cc2cccc(F)c2)cc1)N1CCCCCC1	8.9µM*
CCOC(=O)c1ccc(N2C(=O)c3[nH]nc(-c4ccccc4)c3C2c2cccs2)cc1 (stereo not drawn)	7.1µM*
Cc1noc(C)c1-c1cc2cc(CO)oc2c(NCc2cccc(F)c2)n1	i
O=C1NCc2ccccc2CC12CCN(Cc1ccc(Oc3ccccc3)cc1)C2 (stereo not drawn)	11µM*
Cn1ncc2c(C(=O)NCCc3ccc(Cl)cc3)cc(-c3ccc(Cl)cc3Cl)nc21	16%
COCc1ccc2c(c1)c(OC(C)(C)C(=O)NC1CC1)nn2Cc1ccccc1	i
O=C(CCn1cncn1)N1CCOC(CC(c2ccccc2)c2ccccc2)C1 (stereo not drawn)	-9%
